Measured values published in PubChem BioAssay (NCI).
This is part of a sample that, as a whole, favours compounds with a hit. Of some 83,000 tested, about 20% had one in any assay.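 Results are percent growth after 48 hours of single-concentration exposure. 100 means growth as in untreated cells, lower positive values show inhibition; negative values down to -100 show cell death.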 Active and inactive are the calls of the source. The calls were made as follows: active = growth percent below 10; inactive = the rest.

Assays:
Assay in all cases: NCI-60 one-dose screen, 48 h (100 = growth as untreated, 0 = no growth, -100 = all killed)
Details in all cases: 10 µM
[1] = system: NCI-H23 lung
[2] = system: NCI-H226 lung
[3] = system: NCI-H322M lung
[4] = system: HOP-62 NSCLC
[5] = system: NCI-H460 lung
[6] = system: HOP-92 NSCLC
[7] = system: NCI-H522 lung
[8] = system: A549/ATCC NSCLC
[9] = system: 786-0 renal
[10] = system: COLO 205 colon

Measured: growth

Cc1ccc(S(=O)(=O)c2nc(-c3ccccc3)oc2S(=O)(=O)CC(=O)N2CCCC2)cc1
active: [1] -77.9% | [6] -85.6% | [7] -96.3% | [9] -57.3% | [10] -93.2%
inactive: [2] 56.3% | [3] 73.6% | [4] 78.3% | [5] 26.4% | [8] 63.4%

O=C(Nc1nc2ccc([N+](=O)[O-])cc2s1)Nc1ccccc1I
active: [1] -6.9% | [2] -7.84% | [3] -0.431% | [4] 7.62% | [5] 6.36% | [6] -28.1% | [7] -23.7% | [8] 3.05% | [9] 0.486% | [10] -94.2%

COc1ccc2nc(Nc3cccc(NC(=O)c4ccc(CN5CCN(C)CC5)c(C(F)(F)F)c4)c3)ccc2c1
active: [1] -94.9% | [2] -46.9% | [3] -64% | [4] -77.6% | [5] -84.5% | [6] -57% | [7] -85.7% | [8] -54.7% | [9] -55.3% | [10] -90.3%

COc1ccc([C@H]2C(C(=O)c3ccc(Cl)cc3)C3(N[C@@H]2c2ccccc2)C(=O)Nc2ccc(Br)cc23)cc1 (stereo not given in full)
inactive: [3] 21.6% | [8] 17.3%
active: [1] -47.4% | [2] -42.5% | [4] -8.82% | [5] -44.4% | [6] -20.6% | [7] 6.07% | [9] -17.5% | [10] -92%

CCNCCCn1c2c(c3cc(OC)c(OC)cc3c1=O)C(=O)c1cc3c(nc1-2)OCO3
inactive: [3] 35.2% | [4] 11.7% | [6] 44.4% | [7] 35.8% | [8] 21.1% | [10] 25.7%
active: [1] -27.2% | [2] -79.7% | [5] -24.7% | [9] -71.7%

Nc1n[nH]c2cccc(C#Cc3cccc(NC(=O)Nc4cc(C(F)(F)F)cc(C(F)(F)F)c4)c3)c12
active: [1] -88.4% | [2] -52.6% | [3] -22.4% | [4] -55.3% | [5] -56.8% | [6] -71.5% | [7] -58.4% | [8] -35.3% | [9] -20.3% | [10] -77.5%

C=C(C)[C@@H]1CC[C@]2(C(=O)OC)CC[C@]3(C)[C@H](CC[C@@H]4[C@@]5(C)CC[C@H](N)C(C)(C)[C@@H]5CC[C@]43C)[C@@H]12
active: [1] -94.8% | [2] -89.3% | [3] -96.5% | [4] -81.6% | [5] -53.7% | [6] -68.9% | [7] -77.8% | [8] -86.9% | [9] -98% | [10] -68.9%

COc1ccc(CN2[C@@H](C(=O)NCc3ccc(C(=O)NO)cc3)Cc3c([nH]c4ccccc34)[C@@H]2C)cc1
active: [6] 2.77% | [7] -5.15% | [10] -12.6%
inactive: [1] 15.2% | [2] 45.8% | [3] 30.5% | [4] 37.7% | [5] 11.7% | [8] 41.6% | [9] 39.7%

c1ccc(C(=C(c2ccc(OCCN3CCCCC3)cc2)c2ccc(OCCN3CCCCC3)cc2)C2CCCC2)cc1
active: [1] -81% | [2] -15.5% | [4] -10.9% | [5] -55.4% | [6] -61% | [7] -42.2% | [8] -17.9% | [9] -33.3% | [10] -92.6%
inactive: [3] 39.8%

COc1ccc2nc(Cl)c(-c3cc(-c4ccccc4)nc(=S)[nH]3)cc2c1
inactive: [1] 72.6% | [2] 80.2% | [3] 89.4% | [4] 75.7% | [5] 90.4% | [6] 54.1% | [7] 37% | [8] 93.6% | [9] 78% | [10] 72.6%

COc1ccc(CN2[C@@H](C(=O)NCc3ccc(C(=O)NO)cc3)Cc3c([nH]c4ccccc34)[C@@H]2C2CC2)cc1
active: [6] -3.87% | [7] -17% | [10] -40.3%
inactive: [1] 21.3% | [2] 50.8% | [3] 42% | [4] 24% | [5] 13.7% | [8] 40.3% | [9] 28.4%

CN1CCN(c2ccc(C(=O)/C=C/c3ccc(C#N)cc3)cc2)CC1
inactive: [1] 76.5% | [2] 80.7% | [3] 94.2% | [4] 89.1% | [5] 97.1% | [6] 77.2% | [7] 81.5% | [8] 76.3% | [9] 73.5% | [10] 87.4%

C=C[C@@]12CN3CC[C@]1(O)[C@@](C(=O)OC)(CO2)c1[nH]c2ccccc2c1C3
inactive: [1] 78% | [2] 83.1% | [3] 93.7% | [4] 99.5% | [5] 87.2% | [6] 54.9% | [7] 22.3% | [8] 87.6% | [9] 84% | [10] 33.7%

CC(C)NC(=O)c1cc(-c2ccc(NC(=O)Nc3ccc(N4CCN(C)CC4)c(C(F)(F)F)c3)cc2)nc2cccnc12
active: [1] -84.6% | [2] -69.1% | [3] -90.6% | [4] -88.4% | [5] -61.7% | [6] -74.8% | [7] -90.8% | [8] -78.9% | [9] -93.8% | [10] -81.1%

CN1CCN(c2ccc(C(=O)/C=C/c3cc(C(F)(F)F)ccc3Cl)cc2)CC1
active: [1] -95.3% | [2] -93% | [3] -94.8% | [4] -27.4% | [5] -46.6% | [6] -58.9% | [7] -60.4% | [8] -78.1% | [9] -83.1% | [10] -97%

O=C(CNc1nc(-c2ccccc2)cs1)Nc1ccc([N+](=O)[O-])cc1
inactive: [2] 29.4% | [4] 33.3% | [5] 35% | [6] 42.8% | [8] 42.8% | [9] 16%
active: [1] -6.85% | [3] 6.59% | [7] -74.6% | [10] -83.3%

CC[C@@]1(O)C(=O)OCc2c1cc1n(c2=O)Cc2c-1nc1cc(F)c(C)c3c1c2[C@@H](N)CC3
active: [1] -57.4% | [2] -54.1% | [3] 0.642% | [4] -31.7% | [5] -4.63% | [7] -53.9% | [8] -57.9% | [9] 5.22% | [10] -81.6%
inactive: [6] 15.1%

CO[C@@H]1CSSC1Cn1nc(-c2ccc(Oc3ccccc3)cc2)c2c(N)ncnc21 (stereo not given in full)
inactive: [1] 46.4% | [2] 31.1% | [3] 63% | [4] 86.4% | [5] 16.5% | [6] 35.9% | [8] 35.7% | [9] 45.3% | [10] 52%
active: [7] 1.33%

Nc1nc(-c2ccccc2)cc(-c2cc3ccccc3nc2Cl)n1
inactive: [1] 89.3% | [2] 78.1% | [3] 96.7% | [4] 89.4% | [5] 81.5% | [6] 73.1% | [7] 89.4% | [8] 91% | [9] 89.7% | [10] 110%
